Records with an inconclusive call do not appear. Entries that show only a call come without a potency. A number with no mark means an inactive call. Calls of active or inactive are those of the source. Calls follow the shape of the dose curve; as a rule, active = well fitted cell-killing curve with a large enough effect in the repeat runs; inconclusive = weak or mixed curves, or effect the other way; inactive = flat fitted curve, though single readings scatter.

This assay in a line: qHTS assay to identify small molecule antagonists of the estrogen receptor alpha (ER-alpha) signaling pathway using the BG1 cell line in the presence of 0.1 nM 17-beta-estradiol - cell viability counter screen (AID 1259241). Also: nearly all actives have a fitted effect of over 40% in size. The conditions noted are these: VM7Luc4E2 (BG1) viability, CellTiter-Fluor protease, 22 h, 0.1 nM estradiol agonist added; series mostly up to 92.4 µM; activity change, negative = cytotoxicity: at the top concentration. From the text: National Center for Advancing Translational Sciences [NCATS]
NIH Chemical Genomics Center [NCGC]
U.S. Environmental Protection Agency [EPA]
National Institutes of Environmental Health Sciences [NIEHS]
National Toxicology Program [NTP]
U.S. Food and Drug Administration [FDA]
Estrogen receptor (ER), a member of the nuclear hormone receptor plays an important role in development, metabolic homeostasis and reproduction. Two subtypes of ER, ER-alpha and ER-beta, have similar expression patterns with some uniqueness in both types. Endocrine disrupting chemicals (EDCs) and their interactions with steroid hormone receptors like ER causes disruption of normal endocrine function. Therefore, it is important to understand the effect of environmental chemicals in ER signaling pathway. For identifying ER antagonists, VM7Luc4E2 cell line was used to screen against Tox21 compound libraries.
VM7Luc4E2 cell line (provided by Denison MS, University of California) endogenously express full-length ER-alpha and is stably transfected with a plasmid containing four estrogen responsive elements (ERE) upstream of a luciferase reporter gene. The current screening for identification of ER-alpha inhibitors against Tox21 compound libraries used lower concentration (0.1 nM) of 17beta-Estradiol as a stimulator. The cytotoxicity of the Tox21 compound libraries against VM7Luc4E2 cell line was tested by measuring live-cell protease activity using CellTiter-Fluor assay in the same wells.
Tox21 Assay Protocol Summary:
VM7Luc4E2 cells were cultured in phenol red free assay medium containing 10% charcoal stripped FBS for 5 days prior to the assay. The cells were dispensed at 4,000 cells/well in 4 uL of assay medium into white wall/solid-bottom 1536-well plates (Corning Life Sciences, Corning, NY) using a Multidrop Combi (ThermoFisher Scientific, Waltham, MA) dispenser. After the assay plates were incubated at 37C and 5% CO2 for 24 hr, 23 nL of compounds dissolved in DMSO, positive controls or DMSO only was transferred to the assay plates by a Pintool station (Kalypsys, San Diego, CA). The transfer of compounds was followed by the addition of 1 uL of 0.1 nM (final concentration) agonist (17beta-Estradiol)/assay medium using a Flying Reagent Dispenser (FRD, Aurora Discovery, San Diego, CA). The plates were incubated at 37C and 5% CO2 for 22 hr. For cytotoxicity assay, 1 uL of CellTiter-Fluor reagent (Promega Corporation, Madison, WI) was added to each well using the FRD and after 30 min incubation at 37C and 5% CO2, The fluorescence intensity was measured using ViewLux plate reader (PerkinElmer, Shelton, CT).
On to `CC(=O)CC(=O)Nc1ccccc1`, for which the Potency result is “inactive”.
As for `O=C(Oc1ccccc1)c1ccccc1`, the Potency entry was “inactive”.
Same read-out and setting: in the case of `COCCCOc1ccnc(CS(=O)c2nc3ccccc3[nH]2)c1C` (stereo not given) it was “inactive”; in that of `COc1cc(Cc2cnc(N)nc2N)cc(OC)c1OC`, “inactive”; in that of `CCN(CC)c1ccc(C(=O)c2ccccc2C(=O)O)c(O)c1`, “inactive”.
Same read-out and setting: in the case of `O=P(OC(CCl)CCl)(OC(CCl)CCl)OC(CCl)CCl` it was “inactive”; in that of `CN(C)CCCN`, “inactive”.
Consider `O=C=NCCCCCCN=C=O`, for which the Potency result was “inactive”.
Same read-out and setting: the result for `C=CCOC(=O)c1ccccc1C(=O)OCC=C` reads “inactive”; that for `CC(=O)c1ccccc1`, “inactive”.
Take `O=C(O)c1cc(C(=O)O)cc(S(=O)(=O)O)c1`: the Potency entry is “inactive”.
Same read-out and setting: in the case of `COc1ccc(Nc2ccccc2)c(C)c1` it was “inactive”; in that of `CCCCC(CC)COC(=O)CCCCC(=O)OCC(CC)CCCC` (stereo not given), “inactive”.
In the case of `CCOC(=O)NNc1nncc2ccccc12`, the Potency entry was “inactive”.
For the compound `C=C(C)C(=O)OCCOCCOCCOC(=O)C(=C)C`, the Potency result is “inactive”.
On to `CC(O)COCC(C)O` (stereo not given), for which the Potency entry was “inactive”.
On the same count and under the same terms, in the case of `CC1=CC(=O)NS(=O)(=O)O1` it was “inactive”.
With `C/C=C1/CC2C=CC1C2` (stereo not given), the Potency entry was “inactive”.
With `CC(C)(C)[C@@H](O)[C@@H](Cc1ccc(Cl)cc1)n1cncn1`, the Potency result was “inactive”.
On the same count and under the same terms, the result for `CCc1ccc(CCOc2ccc(CC3SC(=O)NC3=O)cc2)nc1` (stereo not given) reads “inactive”; that for `Cc1ccc(N(C)C)cc1`, “inactive”; that for `Cc1cc(C)c(C)cc1C`, “inactive”.
In the case of `CC1=C(C)S(=O)(=O)CCS1(=O)=O`, the Potency result is “inactive”.
Turning to `O=C1CCC(N2C(=O)c3ccccc3C2=O)C(=O)N1` (stereo not given), the Potency entry is “inactive”.
Same read-out and setting: in the case of `CCCCCCCCCCCCCCCO` it was “inactive”; in that of `COc1ccc2cc([C@H](C)C(=O)O)ccc2c1`, “inactive”; in that of `C[C@H]1C[C@H]2[C@@H]3CCC4=CC(=O)C=C[C@]4(C)[C@@]3(F)[C@@H](O)C[C@]2(C)[C@@]1(O)C(=O)CO`, “inactive”.
Consider `O=S1(=O)CC=CC1`, for which the Potency result is “inactive”.
In the case of `C[Si](O[Si](C)(C)C)O[Si](C)(C)C`, the Potency result was “inactive”.
Same read-out and setting: the result for `Cc1ccc2oc(=O)ccc2c1` reads “inactive”; that for `CC(C)c1ccc(S(=O)(=O)O)cc1`, “inactive”; that for `CCCCCC/C(C=O)=C\c1ccccc1`, “inactive”.
The same measure, in the same setting: in the case of `O=C(O)CC(C(=O)O)C(CC(=O)O)C(=O)O` (stereo not given) it was “inactive”; in that of `CC1=CCC2CC1C2(C)C` (stereo not given), “inactive”; in that of `CC(=O)Nc1cccc(O)c1`, “inactive”.
On the same count and under the same terms, in the case of `O=[N+]([O-])c1ccc(/C=C/c2ccc([N+](=O)[O-])cc2S(=O)(=O)O)c(S(=O)(=O)O)c1` it was “inactive”; in that of `Nc1ccccc1[N+](=O)[O-]`, “inactive”; in that of `CCCCCCOCCO`, “inactive”.
`CN(C)CCC(c1ccc(Cl)cc1)c1ccccn1` (stereo not given): the “activity change, negative = cytotoxicity” value is -17.9%.
With `O=c1[nH]c(=O)n([C@H]2C[C@H](O)[C@@H](CO)O2)cc1Br`, the Potency entry is “inactive”.

These data come from PubChem BioAssay (Tox21).
